# SKOV3 invasion: inhibitors of ovarian cancer cell adhesion and invasion in omental model; SKOV3ip1-GFP adhesion/invasion on 3D omental model, fluorescence; 0.1% of 46,000 active; Potency, µM (titrated, usually from 45.8 µM), inactives show at the top dose activity change, negative = inhibition, usual class: inhibitors; AID 1963576;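 further: potency means the concentration at half of the fitted maximal effect; plate controls were DMSO wells for no effect and tomatine positive control wells for full effect; nearly all actives have a fitted effect of over 65% in size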
#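 A 3D layer of primary human omental fibroblasts, mesothelial cells, fibronectin and collagen I, grown 48 hr, received SKOV3ip1-GFP cells in serum-free medium plus compounds at 0.36-46 umol/L. After 2 hr RT and 16 hr 37 C, fixed adherent GFP cells were counted; normalized to DMSO and tomatine.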
# NTMT1 inhibitor: blocks human N-terminal methyltransferase 1 activity; Q9BV86; NTMT1 MTase-Glo SAH luminescence, purified enzyme; Potency, µM (doses to about 114 µM), without a hit: at the top dose activity change, negative = inhibition, actives largely listed as inhibitors; 2.5% of 59,000 active; AID 1645870;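 further: potency means the concentration at half of the fitted maximal effect; plate controls were DMSO vehicle for no effect and no enzyme for full effect; nearly all actives have a fitted effect of over 65% in size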
# Target sequence (Q9BV86 whole entry, looked up): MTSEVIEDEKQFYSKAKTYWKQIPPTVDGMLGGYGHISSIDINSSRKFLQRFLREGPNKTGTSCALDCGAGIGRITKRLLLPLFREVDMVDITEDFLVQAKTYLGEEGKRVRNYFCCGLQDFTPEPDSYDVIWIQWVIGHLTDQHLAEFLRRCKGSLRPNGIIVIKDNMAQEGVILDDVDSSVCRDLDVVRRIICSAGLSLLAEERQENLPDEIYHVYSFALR
# FH mod: Identification of activators of human fumarate hydratase by quantitative high-throughput screening; FH coupled MDH/diaphorase resazurin fluorescence, 15 min; Potency, µM (series often up to 79.9 µM), for the others: at the top dose activity change, negative = inhibition, hits mostly inhibitors; Fumarate hydratase, mitochondrial (Homo sapiens), P07954; 0.22% of 54,000 active; further: potency means the concentration at half of the fitted maximal effect; on the % scale 0 is the no-effect control and ±100 the full control effect; the screen sought activators but most active calls are inhibition curves; nearly all actives have a fitted effect of over 45% in size
# DRV1 agonist: GPR32 (DRV1) agonism, beta-arrestin recruitment | O75388 | CHO-K1 GPR32 beta-arrestin PathHunter luminescence, 90 min; zero percent set by DMSO-only wells | activation, % at 76.9 µM | 2.5% of 48,000 active | AID 1346428;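 active means activation of at least 60% and not above a set upper limit, about 1 call in 100 departs from these limits; inconclusive means activation of 40% to 60%, or above that upper limit; inactive means activation under 40%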; further: 0% is about no effect
# Target sequence (O75388 whole entry, looked up): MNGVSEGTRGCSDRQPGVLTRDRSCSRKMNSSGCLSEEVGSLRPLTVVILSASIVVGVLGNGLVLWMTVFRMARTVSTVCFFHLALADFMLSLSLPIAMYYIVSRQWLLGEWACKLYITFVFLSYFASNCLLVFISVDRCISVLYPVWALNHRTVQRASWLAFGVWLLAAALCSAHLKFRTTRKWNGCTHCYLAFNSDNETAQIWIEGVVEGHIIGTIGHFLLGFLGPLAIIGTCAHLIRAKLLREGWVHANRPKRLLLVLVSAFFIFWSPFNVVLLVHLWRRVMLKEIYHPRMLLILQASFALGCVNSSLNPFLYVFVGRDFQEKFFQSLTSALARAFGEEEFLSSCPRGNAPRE
#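 GPR32 activation in stably transfected CHO-K1 cells, detected as beta-arrestin recruitment by enzyme-fragment complementation. Compound exposure: 90 min, 37 °C.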
# Active calls of the source: *; i = inactive; u = inconclusive; x = no result given; ! = repeats disagree; [ ] = dose if it differs, or a comment. Most compounds without a hit are left out; they make up all but 3.9% or so of the library. Unless noted, the call rests on the fitted dose curve; in most records, active means well fitted curve in the direction sought with a large enough effect; inconclusive means small, poorly fitted or top-dose-only effect, or another doubt; inactive means no such curve, though single readings can be large; an effect the other way counts as inactive or inconclusive.
SMILES,SKOV3 invasion,NTMT1 inhibitor,FH mod,DRV1 agonist
COc1ccc(C(=O)N2CCC(c3nc4ccccc4s3)CC2)cc1Cl,-12%,2%,u,76*
CC(C)S(=O)(=O)NC[C@@H]1CC(c2ccc(N3CCCC3)c(F)c2)=NO1,x,13%[57.5 µM],2%,x
Cc1sc2c(c1C)c(=O)n(Cc1ccccc1)c(=O)n2Cc1ccc(F)cc1,2%,-4%,10%,2
O=C(NC1CCCC1)c1c[nH]c2ccc(S(=O)(=O)Nc3cccc(C(F)(F)F)c3)cc2c1=O,i,12%,u,82*
CC(=O)O[C@H]1CC[C@]2(C)[C@H]3CC[C@]4(C)Oc5oc(C)cc(=O)c5C[C@H]4[C@]3(C)CC[C@H]2C1(C)C,x,8%[29.8 µM],-5%[53.3 µM],x
COc1cccc(CNc2ccc(S(=O)(=O)Nc3nc(C)c(C)s3)cc2)c1O,x,-13%[57.5 µM],x,x
C/C(=N\O)[C@@H](C)NCC(C)(C)CN[C@H](C)/C(C)=N/O,x,9%[57.5 µM],2%[53.3 µM],118*
CNC(=O)c1cccc(-c2ccc3c(N4CCOC[C@@H]4C)nc(N4CCOC[C@@H]4C)nc3n2)c1,x,0%,2%,x
O=C(CCS(=O)(=O)c1nc(-c2cccs2)cc(C(F)(F)F)n1)Nc1cc(Br)ccc1O,u,28%,-6%,-13
COc1ccccc1Nc1nn2c(=O)c3ccc(C(=O)NCc4ccc(F)cc4)cc3nc2s1,-14%,u,5%,18
Cc1ccc(NS(=O)(=O)c2ccc3nc(-c4ccccc4)[nH]c3c2)c(Cl)c1,u,-4%,-13%,104*
CO[C@@]1(NC(=O)CSCC#N)C(=O)N2C(C(=O)O)=C(CSc3nnnn3C)CS[C@@H]21,x,14µM*,3%[53.3 µM],64*!
Cc1cc(-n2ccnc(NCCc3ccc(S(N)(=O)=O)cc3)c2=O)ccc1Br,-1%,-9%,-3%,120*
CCc1ccc(NS(=O)(=O)c2ccc(NC(=O)N3CCCC3)cc2)cc1,i,7%,-3%,69*
COc1cc2c(=O)n(CCc3ccccc3)c(=O)n(CC(=O)Nc3ccccc3)c2cc1OC,u,79µM*,-5%,3
Cc1ccc(Cl)cc1-n1ncc2c(NC3CCCCCC3)ncnc21,-31%,22%,-28%,u
COc1ccc(C2Nc3ccccc3C(=O)N2Cc2ccccc2)cc1COc1c(C)cccc1C (configuration not stated),x,10%,x,x
C=C1CC[C@H]2[C@@](C)(CCC(OC3OC(CO)C(O)C(O)C3O)[C@@]2(C)CO)C1C(=O)CC1=CCOC1=O (some centres not stated),x,-4%[29.8 µM],-3%[53.3 µM],x
Cc1cc(NS(=O)(=O)c2ccc(NS(=O)(=O)Cc3ccc(Cl)c(Cl)c3)cc2)no1,x,8%[57.5 µM],x,x
O=S(=O)(c1ccc(Cl)cc1)c1nnn2c1nc(NCc1ccccc1)c1sccc12,-3%,89µM*,-11%,-9
CCCCC/C(C=O)=C\c1ccccc1,x,-4%[57.5 µM],-9%[53.3 µM],0
O=C(COc1ccccc1[N+](=O)[O-])Nc1cccc(-c2nc3ccccc3s2)c1,0%,11%,3%,84*
CN1C(=O)c2ccccc2C1=O,x,19%,9%,14
Cc1cc2c(s1)c1cnn(Cc3c(F)c(F)c(C(F)(F)F)c(F)c3F)c(=O)c1n2C,x,1%,x,x
CN1CCC(c2c(O)cc(O)c3c(=O)cc(-c4ccccc4Cl)oc23)C(O)C1 (configuration not stated),x,35µM*,3%,x
SMILES,SKOV3 invasion,NTMT1 inhibitor,FH mod,DRV1 agonist
COC(=O)C1=C(C)NC(C)=C(C(=O)OCCc2ccc(N3CCN(C(c4ccccc4)c4ccccc4)CC3)cc2)C1c1cccc([N+](=O)[O-])c1 (configuration not stated),x,-1%[57.5 µM],-8%[53.3 µM],0
Cc1ccc(-n2ncc(C(=O)NCCN3CCC(Cc4ccccc4)CC3)c2C2CCN(C(=O)OC(C)(C)C)CC2)cc1,u,89µM*,-22%,-25
CCC(C(=O)NCCc1cc(OC)ccc1OC)n1nc(C)c2c(C)n(-c3ccccc3)nc2c1=O (configuration not stated),2%,-18%,-2%,-7
CCn1c(=O)cc(OCC(=O)N2CCN(c3ccc(C(C)=O)cc3)CC2)c2ccccc21,i,0%,-8%,14
C=CCc1ccccc1OCCSc1nc(-c2cccs2)nc2cc(=O)[nH]n12,i,x,x,86*
CCN(CC)CCOCCOC(=O)C(CC)(CC)c1ccccc1,x,u,2%,x
O=C(Nc1ccccc1F)c1ccc(Cn2nc(N3CCN(c4ccccc4)CC3)ccc2=O)o1,4%,0%,-10%,90*
C[C@@H]1CN(Cc2ncccn2)C[C@H]1c1nc2c(cnn2C2CCOCC2)c(=O)[nH]1,x,5%[57.5 µM],21%,x
CCCNCC(O)COc1ccccc1C(=O)CCc1ccccc1 (configuration not stated),-8%,-6%,-21%[53.3 µM],87*!
CCOc1ccc(S(=O)(=O)NCCc2csc(-c3ccc(Cl)cc3)n2)cc1,i,u,u,69*
CN1C(=O)N(c2cc(Cl)cc(Cl)c2)C(=O)[C@@]1(C)Cc1ccc(Br)cc1,x,12%[57.5 µM],u,x
Cc1cccc(-c2nc3c(cnn3-c3ccccc3)c(=O)n2-c2ccc(Br)cc2)c1,-12%,89µM*,-16%,-29
COc1ccc(Cn2ccc3nc(C)c(C(=O)NCc4ccc(C)cc4)cc3c2=O)cc1,-2%,-5%,2%,41
CC1(C)CC[C@]2(CO[C@@H]3O[C@H](CO)[C@@H](O)[C@H](O)[C@H]3O)[C@@H](O)C[C@]3(C)C(=CCC4[C@@]5(C)CC[C@H](O[C@@H]6O[C@H](CO[C@@H]7O[C@H](CO[C@@H]8OC[C@@H](O)[C@H](O)[C@H]8O)[C@@H](O)[C@H](O)[C@H]7O)[C@@H](O)[C@H](O)[C@H]6O)C(C)(C)C5CC[C@]43C)[C@@H]2C1 (some centres not stated),x,9%[12.6 µM],-8%[20.6 µM],x
O=C(NC1CCCC1)c1cc(Nc2cccc(C(F)(F)F)c2)nc2ccccc12,-6%,7%,-8%,96*
CCC(CC)C(=O)Nc1cccc(-c2cn3cccnc3n2)c1,2%,-1%,1%,28
COC(=O)c1cc(Br)cnc1N1CCC(NC2CCCCC2)C(O)C1 (configuration not stated),x,-2%[57.5 µM],3%,x
C#CC1(O)CC[C@H]2[C@@H]3CCC4=CCCC[C@@H]4[C@H]3CC[C@@]21C (some centres not stated),x,-8%[57.5 µM],-17%[53.3 µM],105*
CC(C)CCC[C@@H](C)[C@H]1CC[C@H]2[C@@H]3CC=C4C[C@@H](OC(=O)NCCN(C)C)CC[C@]4(C)[C@H]3CC[C@]12C,x,22µM*,-20%,x
COc1ccc(CNC(=O)c2nc(S(=O)(=O)Cc3ccccc3)ncc2Cl)cc1,3.5µM*,14%,1%,-23
Oc1ccc(C(O)CNCCCCCCNCC(O)c2ccc(O)c(O)c2)cc1O (configuration not stated),x,35µM*,-1%[53.3 µM],5
